Source: PubChem BioAssay (NCATS)
Inconclusive results are not listed. Active and inactive are the calls of the source. Calls come from the whole dose curve; as a rule, active = well fitted curve in the direction sought with a large enough effect; inconclusive = small, poorly fitted or top-dose-only effect, or another doubt; inactive = no such curve, though single readings can be large; an effect the other way counts as inactive or inconclusive.

Key:
[1] = biological target: Glutathione peroxidase 1 (Homo sapiens) (UniProt P07203); assay: Primary qHTS Assay for Inhibitors of Recombinant Selenoprotein Glutathione Peroxidase 1 (GPX1) (AID 1845191); note: nearly all actives have a fitted effect of over 65% in size
Glutathione peroxidase 1 (Homo sapiens), sequence (P07203 whole entry, looked up): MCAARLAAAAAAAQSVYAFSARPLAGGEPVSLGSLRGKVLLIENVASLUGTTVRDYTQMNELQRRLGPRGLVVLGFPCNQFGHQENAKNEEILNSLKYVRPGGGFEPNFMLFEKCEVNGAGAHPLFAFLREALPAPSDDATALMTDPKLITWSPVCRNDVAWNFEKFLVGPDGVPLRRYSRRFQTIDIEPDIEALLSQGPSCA
How it was run: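 GR-coupled readout: NADPH consumption tracked by fluorescence, ex 340/em 450 nm, at t=0 and after 15 min at RT. Final mix 10 nM GPX1, 1 mM GSH, 0.5 mM CHP, 0.5 mM NADPH, 100 nM GR, 0.01% BSA, following 30 min enzyme–compound preincubation.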

[2] = biological target: Phospholipid hydroperoxide glutathione peroxidase GPX4 (Homo sapiens) (UniProt P36969); assay: Primary qHTS Assay for Inhibitors of Recombinant Selenoprotein Glutathione Peroxidase 4 (GPX4) (AID 1845192); note: nearly all actives have a fitted effect of over 65% in size
Phospholipid hydroperoxide glutathione peroxidase GPX4 (Homo sapiens), sequence (P36969 whole entry, looked up): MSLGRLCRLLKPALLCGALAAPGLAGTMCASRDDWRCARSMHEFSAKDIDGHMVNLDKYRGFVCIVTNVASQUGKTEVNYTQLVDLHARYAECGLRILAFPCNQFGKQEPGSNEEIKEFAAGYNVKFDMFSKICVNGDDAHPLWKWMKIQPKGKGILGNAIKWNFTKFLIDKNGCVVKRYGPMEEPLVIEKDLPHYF
How it was run: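 Steps: GPX4 plus compound, 30 min RT; add GR/GSH/NADPH master mix; start with cumene hydroperoxide; read 340/450 nm fluorescence at 0 and 15 min. Finals were 200 nM GPX4, 1 mM GSH, 0.5 mM CHP, 0.5 mM NADPH, 100 nM GR.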

[3] = biological target: Luciferin 4-monooxygenase (Photinus pyralis) (UniProt P08659); assay: Primary firefly luciferase (FLuc) qHTS assay for identification of artifact compounds. (AID 1845220); note: nearly all actives have a fitted effect of over 60% in size
How it was run: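 Enzymatic FLuc inhibition assay: compounds pre-exposed to luciferin/ATP (10 uM each) for 15 min, then purified P. pyralis enzyme at 10 nM added. Read-out: luminescence at 5 min.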

[4] = system: Nanoluciferase (engineered Oplophorus gracilirostris luciferase); assay: Primary Nanoluciferase (NLuc) qHTS assay for identification of artifact compounds. (AID 1845222); note: potency is the fitted concentration of half-maximal effect
How it was run: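 S16 cell supernatant NLuc, 1:55; cpds qHTS; 15 min RT dark; Nano-Glo substrate 1:100, 5 min; luminescence; Hill fit of % inhibition.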

[5] = Primary redox qHTS assay for identification of artifact compounds. (AID 1845223)
How it was run: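 Redox-cycling detection via DTT (250 uM final) oxidation coupled to Amplex Red (25 uM)/HRP (250 mU/mL) in HBSS. 15 min preincubation plus 30 min after DTT, room temperature. Ex/Em 525/598 nm; 4-parameter Hill fit against DMSO and 10 uM DA3003.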

Measured: Potency

COc1ccccc1C(=O)Nc1cc2c(cc1N1CCCC1)n(C)c(=O)n2C
inactive: all assays above

O=c1[nH]cnc2c([C@@H]3N[C@H](CO)[C@@H](O)[C@H]3O)c[nH]c12
inactive: all assays above

O=C(NNc1nc2cc(F)ccc2n2cccc12)c1cnccn1
inactive: all assays above

Cc1cc(-c2cc(OC(=O)c3ccccc3)ccc2Cl)cc2nnc(Nc3ccc(OCCN4CCCC4)cc3)nc12
inactive: all assays above

Cc1nnc(-c2ccc(-c3ccc(C(=O)Nc4ccc(O)c(N5CCN(C)CC5)c4)cc3)c(C)c2)o1
inactive: [1] | [2] | [3]
active: [4] 1510 nM

Clc1ncoc1-c1c[nH]c2ccccc12
inactive: all assays above

O=C1Nc2ccccc2-c2nc3ccccc3c(=O)n2-c2c(O)cccc21
not listed: [5]
inactive: all other assays above

COc1ccc(N2CCN(C(=O)c3cc4c(s3)-c3ccccc3S(=O)(=O)C4)CC2)cc1
inactive: all assays above

C=C1C(=O)O[C@@H]2C[C@H](C)[C@@H]3CC(=O)[C@H](O)[C@@]3(C)C[C@H]12
inactive: all assays above

O=c1ccc2ccc(OCCCCN3CCN(c4cccc5sccc45)CC3)cc2[nH]1
inactive: all assays above

CC(C)C[C@@H](C(=O)N[C@@H](Cc1ccc(OCc2ccccc2)cc1)C(=O)NC(C)(C)C)N(C)Cc1ccc(C(C)(C)C)cc1
inactive: all assays above

Cc1c(F)ccc(C(=O)Nc2cc([N+](=O)[O-])ccc2N2CCN(C)CC2)c1Cl
inactive: all assays above

O=[N+]([O-])c1ccc(Oc2ccc3c(c2)CCC(c2ccccc2)O3)nc1 (stereo not drawn)
inactive: all assays above

CC[C@H](C)/C=C(C)/C=C/C1=CC2=C(Cl)C(=O)[C@](C)(O)[C@H](OC(C)=O)[C@H]2CO1
inactive: all assays above

CN1CCN(c2ccc(Nc3cc(-c4cccc(-n5ccc6cc(C7CC7)cc(F)c6c5=O)c4CO)cn(C)c3=O)nc2)CC1
inactive: all assays above

CC1(C(=O)Nc2ccc(F)nc2)CCCN1c1nc(Nc2cc(C3CC3)[nH]n2)c2cccn2n1 (stereo not drawn)
inactive: all assays above

COc1cc(-c2cn(C3CCc4c(F)cccc4N(CC(F)(F)F)C3=O)nn2)ccc1-n1cnc(C)c1 (stereo not drawn)
inactive: all assays above

Cc1cn2c(n1)Cc1ccc(Cl)cc1C(c1ccc(N)cc1)=N2
inactive: all assays above

CCn1c(=O)c(-c2ccc(-c3cncs3)cc2Cl)cc2cnc(Nc3ccc(N4CCN(C)CC4)cc3)nc21
inactive: all assays above

C=C1CCC2[C@](C)(CCC[C@@]2(C)C=O)[C@H]1CC/C(C)=C/CO (stereo partly drawn)
inactive: all assays above

Cc1[nH]c2ccc(F)cc2c1-c1nc2c3cccnc3c3ncccc3c2[nH]1
inactive: all assays above

Cn1cc(C2=C(c3coc4ccccc34)C(=O)NC2=O)c2cc(Br)ccc21
inactive: all assays above

O=C(NO)c1cnc(N2CCN(S(=O)(=O)c3ccc4ccccc4c3)CC2)nc1
inactive: all assays above

C=C1/C(=C/C=C2\CCC[C@]3(C)[C@@H]([C@H](C)/C=C/[C@@H](C)C(C)C)CC[C@@H]23)C[C@@H](O)C[C@@H]1O
inactive: all assays above

Cc1cc(C)c(S(=O)(=O)n2cc(C)cc2C)c(C)c1
inactive: all assays above

CC(O)C(C)n1ncn(-c2ccc(N3CCN(c4ccc(OCC5COC(Cn6cncn6)(c6ccc(Cl)cc6Cl)O5)cc4)CC3)cc2)c1=O (stereo not drawn)
inactive: all assays above

CC[C@@H](C)[C@@H]1OC2(C=C[C@H]1C)C[C@@H]1C[C@H](C/C=C(\C)[C@H](O[C@H]3C[C@H](OC)[C@H](O[C@H]4C[C@H](OC)[C@H](NC(C)=O)[C@H](C)O4)[C@H](C)O3)[C@H](C)/C=C/C=C3\CO[C@H]4[C@H](O)C(C)=C[C@@H](C(=O)O1)[C@@]34O)O2 (stereo partly drawn)
inactive: all assays above

O=c1nc(-c2ccccn2)sc2ccccc12
inactive: all assays above

COc1cc(OC)c(NC(=O)c2ccc(Cc3cc4c(cc3C)C(C)(C)CCC4(C)C)o2)c(OC)c1
inactive: all assays above

COc1cc2c(c(OC)c1CC=C(C)C)C[C@H](c1ccc(O)c(CC=C(C)C)c1O)CO2
inactive: all assays above

COc1ccc(C2Oc3c(OC)cc(CCCO)cc3C2COC2OC(CO)C(O)C(O)C2O)cc1OC (stereo not drawn)
inactive: all assays above

COC(=O)c1sccc1S(=O)(=O)Nc1ccc(Nc2ccccc2)cc1OC
inactive: all assays above

CN(C)c1cccc(Oc2cnc(Nc3cccc(O)c3)nc2)c1
inactive: all assays above

Cc1[nH]c(/C=C2\C(=O)Nc3ccc(F)cc32)c(C)c1C(=O)NCCN1CCCC1
inactive: all assays above

CC1(CO)CC2C(O)C3=C(CC(C)(O)C2C1)C(=O)OC3 (stereo not drawn)
inactive: all assays above
